RORgamma inh – qHTS for inhibitors of ROR gamma transcriptional activity; Potency, µM (series often up to 53.6 µM), hits mostly inhibitors; 310,000 tested, 5.4% active; Nuclear receptor ROR-gamma (Mus musculus), P51450; AID 2551, 2010; Drosophila S2 Gal4-RORgamma UAS-luciferase reporter, 20 h; also: nearly all actives have a fitted effect of over 60% in size
Target sequence (P51450 whole entry, looked up, the tested form may be a part): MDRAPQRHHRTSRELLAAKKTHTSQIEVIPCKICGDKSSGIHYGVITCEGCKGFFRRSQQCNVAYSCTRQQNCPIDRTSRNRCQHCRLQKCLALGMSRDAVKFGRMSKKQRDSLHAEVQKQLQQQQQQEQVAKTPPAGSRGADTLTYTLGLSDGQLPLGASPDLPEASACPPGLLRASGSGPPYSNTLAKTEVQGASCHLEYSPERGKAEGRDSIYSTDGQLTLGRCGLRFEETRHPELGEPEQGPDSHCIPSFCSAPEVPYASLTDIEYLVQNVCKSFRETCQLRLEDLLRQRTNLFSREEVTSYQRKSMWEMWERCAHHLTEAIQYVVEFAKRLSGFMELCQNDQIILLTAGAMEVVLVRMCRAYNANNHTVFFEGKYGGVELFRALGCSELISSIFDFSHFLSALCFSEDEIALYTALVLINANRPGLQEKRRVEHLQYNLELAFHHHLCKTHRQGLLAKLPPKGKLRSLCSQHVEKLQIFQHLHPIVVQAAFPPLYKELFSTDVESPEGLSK
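ROR gamma transcriptional activity was tracked as Gal4-UAS luciferase output in stably transfected Drosophila Schneider cells, with compound added 1 hr before 700 uM copper sulfate induction and a 20 hr ambient-temperature incubation.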
Gal4-VP16 FLuc – VP16 counterscreen qHTS for inhibitors of ROR gamma transcriptional activity; Drosophila S2 Gal4-VP16 UAS-luciferase, luminescence, 20 h; 310,000 tested, 3.5% active; Potency, µM (highest dose often 53.6 µM), most hits filed as inhibitors;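 also: Gal4-VP16 expression switched on by copper sulfate through the metallothionein promoter; nearly all actives have a fitted effect of over 50% in size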
KinaseGlo FLuc – Counterscreen for Luciferase (Kinase-Glo TM) Inhibition. 200,000 tested, 0.28% active. Kinase-Glo luciferase, ATP luminescence, 8 min. Potency, µM (top dose mostly 38.3 µM), usual class: inhibitors; also: nearly all actives have a fitted effect of over 60% in size
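Kinase-Glo luciferase light output from ATP and luciferin was measured with 10 uM ATP, within the enzyme's linear range. Buffer: 50 mM imidazole pH 7.2, 50 mM KCl, 7 mM MgCl2, 0.01% Tween 20, 0.05% BSA; luminescence read after 8 min at ambient temperature.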
Numbers stand for hits; . = inactive; ? = inconclusive; / = no result shown; ! = not active in a repeat; [ ] = remark or other dose. The list is not random: actives were taken first. Their share in the collection is about 6.2%. Calls follow the shape of the dose curve; as a rule, active = well fitted curve in the direction sought with a large enough effect; inconclusive = small, poorly fitted or top-dose-only effect, or another doubt; inactive = no such curve, though single readings can be large; an effect the other way counts as inactive or inconclusive.

SMILES	RORgamma inh	Gal4-VP16 FLuc	KinaseGlo FLuc
O=C(Oc1ccc(/C=N/Nc2ccccc2)cc1)c1ccccc1	.	.	.
Cc1ccc(C(NC(=O)N2CCOCC2)=C(Cl)Cl)cc1F	22.4µM	2.24µM	.
CC(C)NC(=O)CSCc1ccccc1Cl	.	.	.
CSCCC(=O)N1CCN(CC(=O)N2CCCC2)CC1	2.82µM	.	/
Cc1ccc(/C=C/c2nc3ccccc3s2)s1	?	10µM	?
CCOc1cccc2sc(N(CCCN(C)C)C(=O)c3ccc(S(=O)(=O)N(CC)Cc4ccccc4)cc3)nc12	?	22µM	/
CSc1ncc(C(=O)Nc2cccnc2)c(C(F)(F)F)n1	.	.	/
O=C(O)c1ccc(N/N=C/c2ccc(OC(=O)c3cccc(Cl)c3)cc2)cc1	?	0.35µM	/
COc1cc(-c2nc3ccc(N4CCN(C)CC4)cc3[nH]2)cc(OC)c1OC	7.08µM	?	.
CCn1c(/C=C/c2ccccc2F)nc2ccccc2c1=O	.	?	/
O=C(Nc1ccc([N+](=O)[O-])cc1)c1cc2ccccc2nc1Cl	.	.	/
CC(C)Cc1ccc(C(C)C(=O)Nc2ccc(O)cc2)cc1 (stereo unspecified)	?	18µM	.
CC(C)n1c(C(=O)OCC(=O)NCc2ccc3c(c2)OCO3)cc2sccc21	?	.	.
CCOc1ccccc1NC(=O)CSc1n[nH]c(N)n1	.	.	/
CC(=O)NC(=S)Nc1cc(C(F)(F)F)ccc1N1CCOCC1	13µM	?	.
Cc1ccc(S(=O)(=O)CC2CSc3nc(N)cc(=O)n32)cc1 (stereo unspecified)	.	.	.
COCn1c(-c2ccc(OC)cc2)nc2ccccc21	?	.	?
Cc1cccc(C)c1OCC(=O)Nc1ccc2c(c1)OCCO2	.	2.2µM	/
CCN1CCN(c2nc3c(c(=O)[nH]c(=O)n3C)n2Cc2ccccc2)CC1	.	.	/
CCCC(=O)Nc1ccc2c(c1)nc(CN1CCN(C(=O)OCC)CC1)n2CC	.	.	/
Cn1c(=O)c2c(nc(N/N=C/c3ccc(OC(=O)c4ccco4)cc3)n2Cc2ccccc2)n(C)c1=O	.	?	.
Clc1ccccc1CONc1ncnc2nonc12	?	.	.
CCOC(=O)c1sc(NC(=O)CNCc2ccccn2)c(C(=O)OCC)c1C	7.94µM	?	/
COc1ccc(C(=O)/C=C/c2ccc(OC)c(O)c2)c(F)c1	10µM	?	.
CCOc1cc2[nH]c(=O)n(CCCN3CCN(c4ccc(OC)cc4)CC3)c(=O)c2cc1OCC	.	.	.
SMILES	RORgamma inh	Gal4-VP16 FLuc	KinaseGlo FLuc
CSC(=NC#N)N1CCN(c2c(C)cccc2C)CC1	11µM	.[10 µM]	.
COc1ccccc1C1c2ccc3ccccc3c2Oc2ncn(CCCO)c(=N)c21 (stereo unspecified)	.	.	/
CCNc1nc(N2CCOCC2)nc(N(c2ccccc2)c2ccccc2)n1	.	.	.
CCCCN(CCCC)C(=S)NC(=O)c1ccccc1Cl	0.71µM	2µM	.
COc1ccc(NC(=O)N2CC[C@@]3(CCCN(C(=O)c4ccco4)C3)C2)cc1	.	.	.
COc1ccc(S(=O)(=O)NC(CCSC)C(=O)NC2CCCCC2)cc1 (stereo unspecified)	.	.	.
Cc1nc2cnc(N3CCNCC3)nc2n(CCC#N)c1=O	.	.	.
COC(=O)Nc1ccc(S(=O)(=O)N2CCCC(C(=O)Nc3cccc4c3OCCO4)C2)cc1 (stereo unspecified)	.	.	.
CN1CCN(C(c2ccc(C(F)(F)F)cc2)c2cc(Cl)c3cccnc3c2O)CC1 (stereo unspecified)	0.4µM	0.89µM	/
CC(C)Cn1c(=O)c(-[n+]2ccccc2)c([O-])c2ccccc21	.	.	.
O=C1[C@H]2[C@H]3C=C[C@@H](C4[C@H]3[C@@H]3C(=O)N(CN5CCSCC5)C(=O)[C@H]43)[C@H]2C(=O)N1CN1CCSCC1 (stereo partly specified)	/	/	.[7.66 µM]
O=C(Nc1c(F)cccc1F)c1ccc(-n2cncn2)nc1	.	.	.
Cc1ccc2nc(C)c(C(=O)NN=C3CCCCCC3)n2c1	13µM	.	.
Cc1ccc(C(=O)/C=C\NCc2ccccc2)cc1	.	?	.
Cc1ccc(S(=O)(=O)N2CCCC2c2nc3ccccc3s2)cc1 (stereo unspecified)	.	.	.
Cc1cccc(C)c1OCC(=O)Nc1ccccc1N1CCCCC1	.	18µM	/
CCN(C(=O)COC(=O)c1c(C)c(-c2ccccc2)nc2ccccc12)C1CCS(=O)(=O)C1 (stereo unspecified)	.	.	/
CC(=O)n1cc(Nc2ccc([N+](=O)[O-])cc2)c2ccccc21	.	.	.
Cc1ccc(C(=O)N/N=C/C2=Cc3ccccc3OC2C)cc1 (stereo unspecified)	3.2µM	?	.
NC(=O)/C=C/C(=O)Nc1ccc(Cl)cc1	3.2µM	?	.
O=C(c1cc([N+](=O)[O-])cc([N+](=O)[O-])c1)N1CCN(Cc2ccc3c(c2)OCO3)CC1	.	.	.
C[N+](C)(CC#N)C/C=C\c1ccccc1	.	.	.
COc1cc(/C=N/NC(=O)c2cc(-c3ccccc3)nc3ccccc23)ccc1O	.	.	/
COc1ccc(NC(=O)N(CCN2CCCC2)Cc2cc3cc(OC)c(OC)cc3[nH]c2=O)cc1	.	.	.
C/C(Cn1nc([N+](=O)[O-])cc1C)=N\NC(=O)c1cccc(Br)c1	12.6µM	?	.
SMILES	RORgamma inh	Gal4-VP16 FLuc	KinaseGlo FLuc
CCOc1cc(C(=O)NCC(=O)N/N=C/c2sccc2C)cc(OCC)c1OCC	.	.	.
Cc1cccc(N2CCN(C(=O)C3CCN(S(=O)(=O)N4CCOCC4)CC3)CC2C)c1 (stereo unspecified)	.	.	.
CC(C)c1ccc(NC(=O)c2ccc(NS(C)(=O)=O)cc2)cc1	?	.	.
COCC(=O)N1CCC2(CC1)CCN(C(=O)Nc1cccc(C#N)c1)CC2	.	.	.
COc1ccc(-c2nc3nc(C)cc(=O)n3[nH]2)cc1	.	.	.
Cc1ccc(CSCCNC(=O)CN(c2ccccc2)S(C)(=O)=O)cc1	.	.	.
Cc1ccc(NC(=O)N2CCc3ccccc32)cc1C	?	?	.
CCCCNC(=S)NNC(=O)CCn1cc(C)cn1	1.6µM	6.3µM	.
CC(=O)C1=C(C)Nc2ncnn2C1c1cccc(O)c1 (stereo unspecified)	.	.	/
Cc1ccnc(Nc2nc(-c3ccc(F)cc3)cs2)c1	11.2µM	?	/
Cc1cc(C)c(S(=O)(=O)/N=C2\C=C(NS(=O)(=O)c3ccccc3)C(=O)c3ccccc32)c(C)c1	.	.	/
Nc1cc([N+](=O)[O-])ccc1O	.	13µM!	.
CSc1ccc(C(=O)C2CCCN(C(=O)c3cccc(N4CCOCC4)c3)C2)cc1 (stereo unspecified)	.	.	.
COc1ccc(/C=C2\COc3ccccc3C2=O)cc1OC	?	?	.
Cc1cc(C)c(S(=O)(=O)Nc2cccc3cccnc23)c(C)c1	0.089µM	0.32µM	/
Cc1ccc2c(c1)N(C(=O)CCC(=O)NCc1ccccn1)CC(C)O2 (stereo unspecified)	.	.	/
COC(=O)Cn1ncc(N2CC(C)OC(C)C2)c(Cl)c1=O (stereo unspecified)	.	.	/
CCOC(=O)c1sc(NC(=O)c2cc(-c3ccccc3C)nc3ccccc23)c(C#N)c1C	8.9µM	8.9µM	.
O=[N+]([O-])c1ccc(C2CN=C(Nc3ccccc3)S2)cc1 (stereo unspecified)	.	.	.
NCCc1cnc(-c2cccc(C(F)(F)F)c2)[nH]1	.	.	/
Cc1c(/C=N/NC(=O)c2ccc3c(c2)OCO3)cnn1C	.	.	.
Fc1ccc(Oc2nnnn2-c2ccccc2)cc1	.	.	.
CN(C)Cc1ccccc1-c1cncnc1Nc1ccncc1	.	.	/
Cc1ccc(N=c2ssnc2Cl)cc1	12.6µM	?	.
c1cnc(N2CCN(c3cnccn3)CC2)nc1	.	.	.
